The source of these data is PubChem BioAssay.

Test [1] can be described thus: binders of probe aFSTL3 on microarray, primary screen, stem cell growth factor project, biochemical, small-molecule microarray, fluorescence 635/667 (AID 1064).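 Note: measures binding of the biotinylated anti-FSTL3 antibody to printed compounds.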 The note with it: higher = more signal.
Test [2] can be described thus: binders from COS7 lysate, DM2A8 probe, primary screen, torsin A project, cell lysate, small-molecule microarray, fluorescence 635/667 (AID 1065). The note with it: higher = more signal, COS7 lysate expressing mutant human TOR1A.
Test [3] in a line: binders of probe aFGF2 on microarray, primary screen, stem cell growth factor project, biochemical, small-molecule microarray, fluorescence 635/667 (AID 1067).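 Note: measures binding of biotinylated aFGF2 protein to printed compounds on slides; z-score merges feature fluorescence and signal-to-noise across triplicate slides.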 The note with it: higher = more signal.
The nature of test [4]: binders of probe aFGF10 on microarray, primary screen, stem cell growth factor project, biochemical, small-molecule microarray, fluorescence 635/667 (AID 1071).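 Note: score merges 667 nm spot intensity and signal to noise from triplicate slides.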 The note with it: higher = more signal.
Test [5] concerns the target Neurogenic locus notch homolog protein 2 (Homo sapiens) (UniProt Q04721). Description: Notch2 binders on small-molecule microarrays, primary screen, biochemical, small-molecule microarray, 635 nm fluorescence, stem cell growth factors (AID 1073). The note with it: Notch2 binding, higher = more signal.
Test [6] has as its target Pro-neuregulin-1, membrane-bound isoform (Homo sapiens) (UniProt Q02297). Briefly: NRG1 binders on small-molecule microarrays, primary screen, psychiatric disease protein project, biochemical, small-molecule microarray, fluorescence 635/667 (AID 1075).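 Note: score combines 667 nm spot fluorescence with signal to noise.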 Conditions: NRG1 binding, 635 nm fluorescence, higher = more signal.
For test [7], the system named is Neuregulin-1 EGF-like domain. Description: binders of neuregulin-1 EGF-like domain, primary screen, biochemical, small-molecule microarray, 635 nm fluorescence (AID 1081).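 Note: binding of the protein to compounds printed on small-molecule microarray slides.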 The note with it: small-molecule microarray binding, higher = more signal.
Test [8] can be described thus: FRG1 promoter luciferase signal modulators, primary screen, FRG1 inhibition for FSHD, cell-based, C2C12 myotubes, firefly/Renilla luciferase, luminescence (AID 1084). The note with it: higher = more signal, called active from +8 up or from −8 down.
Test [9] can be described thus: binders of probe aFST on microarray, primary screen, stem cell growth factor project, biochemical, small-molecule microarray, fluorescence 635/667 (AID 1086).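 Note: score merges 667 nm fluorescence with signal-to-noise of each printed compound spot.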 The note with it: higher = more signal.
Test [10] can be described thus: binders of probe aHhip on microarray, primary screen, stem cell growth factor project, biochemical, small-molecule microarray, fluorescence 635/667 (AID 1087).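 Note: score merges spot fluorescence at 667nm with spot signal to noise ratio.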 The note with it: higher = more signal.
The subject of test [11] is PRMT1 (protein arginine N-methyltransferase 1). Description: PRMT1 binders on small-molecule microarrays, primary screen, biochemical, small-molecule microarray, 635 nm fluorescence (AID 1088).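 Note: binding of Prmt1 protein to compounds spotted on small-molecule microarray slides.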 Conditions: small-molecule microarray binding, higher = more signal.
Test [12] in a line: yeast growth modulation, basal conditions, primary screen, YJM789 clinical isolate, OD600, 24 h (AID 1089).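 Note: growth of clinical yeast isolate S. cerevisiae YJM 789 seeded 1000 cells per well; test concentration not given here.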 The note with it: S. cerevisiae YJM789 growth, higher = more signal, called active from +8 up or from −8 down.
The nature of test [13]: fission yeast growth modulation, primary screen, strain 972, OD600, 24 h, no modulator (AID 1090).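 Note: basal condition with compound alone and no growth modifier present; test concentration not given here.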 Conditions: S. pombe 972 growth, higher = more signal, called active from +8 up or from −8 down.
Test [14] in a line: S. cerevisiae growth modulation with rapamycin, primary screen, strain BY4716, OD600, 96 h (AID 1091). Note: test concentration not given here. Conditions: higher = more signal, called active from +8 up or from −8 down.
Test [15] addresses Torsin-1A-interacting protein 2 (Homo sapiens) (UniProt Q8NFQ8). Description: LULL1 binders on small-molecule microarray, primary screen, cell lysate, human LULL1 lysate, 635/667 nm fluorescence (AID 1092).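 Note: probe is lysate of COS7 cells overexpressing human LULL1; score merges per-feature 667 nm fluorescence with signal-to-noise.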 Conditions: hLULL1 lysate binding, 635 nm fluorescence, higher = more signal.
The nature of test [16]: E. coli growth modulation, two-sided OD650, primary screen, E. coli filamentation project, strain DRC41, 24 h (AID 1093).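 Note: MC1000 strain lacking acrAB efflux and sulA so SOS filamentation is blocked; test concentration not given here.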 The note with it: OD650, 24 h, higher = more signal, called active from +8 up or from −8 down.
A short description of test [17]: small-molecule microarray binders of probe aLefty2, primary screen, biochemical, biotinylated probe, 635/667 nm fluorescence (AID 1094).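 Note: score merges spot fluorescence near 667 nm with spot signal-to-noise ratio.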 The note with it: higher = more signal.
Test [18] concerns Noggin (protein binding on small-molecule microarray). Briefly: Noggin binders on small-molecule microarray, primary screen, biochemical, 635/667 nm fluorescence (AID 1095).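 Note: score merges 667 nm feature fluorescence with signal to noise over triplicate slides.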 The note with it: 635 nm fluorescence, higher = more signal.
In test [19] the target is Neurogenic locus notch homolog protein 3 (Homo sapiens) (UniProt Q9UM47). Description: NOTCH3 binders on small-molecule microarray, primary screen, biochemical, 635/667 nm fluorescence (AID 1096). Conditions: NOTCH3 binding, 635 nm fluorescence, higher = more signal.
Chain of Neurogenic locus notch homolog protein 3 (Homo sapiens) (Q9UM47 whole entry, looked up): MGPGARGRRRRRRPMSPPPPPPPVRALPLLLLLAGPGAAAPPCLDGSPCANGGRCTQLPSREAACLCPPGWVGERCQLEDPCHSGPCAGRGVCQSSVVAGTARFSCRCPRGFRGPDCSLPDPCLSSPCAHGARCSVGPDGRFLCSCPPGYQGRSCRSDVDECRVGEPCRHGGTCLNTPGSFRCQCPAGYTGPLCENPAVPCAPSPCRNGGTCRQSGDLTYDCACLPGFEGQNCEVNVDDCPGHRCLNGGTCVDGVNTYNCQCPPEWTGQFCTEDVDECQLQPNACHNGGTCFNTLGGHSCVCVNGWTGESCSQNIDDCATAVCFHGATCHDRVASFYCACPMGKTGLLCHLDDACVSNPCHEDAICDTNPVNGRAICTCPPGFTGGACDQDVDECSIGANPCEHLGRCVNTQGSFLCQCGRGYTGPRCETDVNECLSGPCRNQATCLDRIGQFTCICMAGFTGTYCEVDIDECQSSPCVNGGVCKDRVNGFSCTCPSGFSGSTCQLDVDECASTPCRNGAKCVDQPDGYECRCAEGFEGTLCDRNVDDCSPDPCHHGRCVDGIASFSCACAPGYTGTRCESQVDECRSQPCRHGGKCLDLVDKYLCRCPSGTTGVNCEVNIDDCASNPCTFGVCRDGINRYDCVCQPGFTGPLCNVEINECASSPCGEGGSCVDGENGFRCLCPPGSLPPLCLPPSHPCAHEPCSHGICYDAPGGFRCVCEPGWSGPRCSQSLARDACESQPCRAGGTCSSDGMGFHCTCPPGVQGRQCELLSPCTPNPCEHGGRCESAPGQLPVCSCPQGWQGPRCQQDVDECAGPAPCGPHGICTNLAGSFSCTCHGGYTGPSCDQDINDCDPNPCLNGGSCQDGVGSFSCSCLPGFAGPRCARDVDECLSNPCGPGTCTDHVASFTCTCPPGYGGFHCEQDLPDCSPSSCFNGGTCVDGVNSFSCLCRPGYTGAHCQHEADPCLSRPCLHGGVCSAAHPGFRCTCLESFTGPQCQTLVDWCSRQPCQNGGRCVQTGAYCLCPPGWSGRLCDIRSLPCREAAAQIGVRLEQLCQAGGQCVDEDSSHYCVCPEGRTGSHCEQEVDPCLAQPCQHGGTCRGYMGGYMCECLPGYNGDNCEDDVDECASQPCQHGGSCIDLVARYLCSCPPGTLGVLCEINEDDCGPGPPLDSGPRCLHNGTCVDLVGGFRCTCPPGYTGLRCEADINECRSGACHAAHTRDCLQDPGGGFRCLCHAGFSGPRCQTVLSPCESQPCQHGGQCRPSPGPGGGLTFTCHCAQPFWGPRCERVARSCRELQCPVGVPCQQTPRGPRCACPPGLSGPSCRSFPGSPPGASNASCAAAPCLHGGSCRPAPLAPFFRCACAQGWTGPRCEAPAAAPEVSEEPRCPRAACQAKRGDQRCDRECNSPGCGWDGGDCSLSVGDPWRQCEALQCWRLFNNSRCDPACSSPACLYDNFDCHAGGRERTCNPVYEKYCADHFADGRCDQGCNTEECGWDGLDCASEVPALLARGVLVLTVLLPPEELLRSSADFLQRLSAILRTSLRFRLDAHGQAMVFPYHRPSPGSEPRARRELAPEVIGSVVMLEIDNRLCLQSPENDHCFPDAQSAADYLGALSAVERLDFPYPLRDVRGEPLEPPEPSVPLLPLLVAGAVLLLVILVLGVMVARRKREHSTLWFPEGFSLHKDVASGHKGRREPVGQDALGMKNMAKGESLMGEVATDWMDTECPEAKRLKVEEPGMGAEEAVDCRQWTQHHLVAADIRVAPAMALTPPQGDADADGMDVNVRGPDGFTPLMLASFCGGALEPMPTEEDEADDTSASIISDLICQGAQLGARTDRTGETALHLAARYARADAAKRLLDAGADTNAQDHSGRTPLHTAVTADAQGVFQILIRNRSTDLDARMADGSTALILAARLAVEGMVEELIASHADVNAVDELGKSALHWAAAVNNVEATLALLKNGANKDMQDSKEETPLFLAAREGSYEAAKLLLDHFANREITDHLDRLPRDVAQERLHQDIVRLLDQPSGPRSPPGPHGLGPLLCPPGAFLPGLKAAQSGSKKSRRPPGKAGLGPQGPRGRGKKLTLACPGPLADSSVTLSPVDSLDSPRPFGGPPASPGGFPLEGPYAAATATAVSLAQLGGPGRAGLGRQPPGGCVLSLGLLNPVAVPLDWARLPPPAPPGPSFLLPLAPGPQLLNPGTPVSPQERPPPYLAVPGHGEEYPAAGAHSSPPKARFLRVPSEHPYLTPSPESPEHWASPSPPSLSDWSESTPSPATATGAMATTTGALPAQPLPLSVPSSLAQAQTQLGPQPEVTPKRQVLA
The nature of test [20]: small-molecule microarray binders of probe aEGFR, primary screen, biochemical, biotinylated probe, 635/667 nm fluorescence (AID 1097).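 Note: probe is a biotinylated anti-EGFR antibody binding compounds printed on slides; score combines fluorescence near 667 nm and signal to noise of each spot.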 The note with it: higher = more signal.

Calls of active or inactive are those of the source.

Chain of Neurogenic locus notch homolog protein 2 (Homo sapiens) (Q04721 whole entry, looked up, canonical isoform): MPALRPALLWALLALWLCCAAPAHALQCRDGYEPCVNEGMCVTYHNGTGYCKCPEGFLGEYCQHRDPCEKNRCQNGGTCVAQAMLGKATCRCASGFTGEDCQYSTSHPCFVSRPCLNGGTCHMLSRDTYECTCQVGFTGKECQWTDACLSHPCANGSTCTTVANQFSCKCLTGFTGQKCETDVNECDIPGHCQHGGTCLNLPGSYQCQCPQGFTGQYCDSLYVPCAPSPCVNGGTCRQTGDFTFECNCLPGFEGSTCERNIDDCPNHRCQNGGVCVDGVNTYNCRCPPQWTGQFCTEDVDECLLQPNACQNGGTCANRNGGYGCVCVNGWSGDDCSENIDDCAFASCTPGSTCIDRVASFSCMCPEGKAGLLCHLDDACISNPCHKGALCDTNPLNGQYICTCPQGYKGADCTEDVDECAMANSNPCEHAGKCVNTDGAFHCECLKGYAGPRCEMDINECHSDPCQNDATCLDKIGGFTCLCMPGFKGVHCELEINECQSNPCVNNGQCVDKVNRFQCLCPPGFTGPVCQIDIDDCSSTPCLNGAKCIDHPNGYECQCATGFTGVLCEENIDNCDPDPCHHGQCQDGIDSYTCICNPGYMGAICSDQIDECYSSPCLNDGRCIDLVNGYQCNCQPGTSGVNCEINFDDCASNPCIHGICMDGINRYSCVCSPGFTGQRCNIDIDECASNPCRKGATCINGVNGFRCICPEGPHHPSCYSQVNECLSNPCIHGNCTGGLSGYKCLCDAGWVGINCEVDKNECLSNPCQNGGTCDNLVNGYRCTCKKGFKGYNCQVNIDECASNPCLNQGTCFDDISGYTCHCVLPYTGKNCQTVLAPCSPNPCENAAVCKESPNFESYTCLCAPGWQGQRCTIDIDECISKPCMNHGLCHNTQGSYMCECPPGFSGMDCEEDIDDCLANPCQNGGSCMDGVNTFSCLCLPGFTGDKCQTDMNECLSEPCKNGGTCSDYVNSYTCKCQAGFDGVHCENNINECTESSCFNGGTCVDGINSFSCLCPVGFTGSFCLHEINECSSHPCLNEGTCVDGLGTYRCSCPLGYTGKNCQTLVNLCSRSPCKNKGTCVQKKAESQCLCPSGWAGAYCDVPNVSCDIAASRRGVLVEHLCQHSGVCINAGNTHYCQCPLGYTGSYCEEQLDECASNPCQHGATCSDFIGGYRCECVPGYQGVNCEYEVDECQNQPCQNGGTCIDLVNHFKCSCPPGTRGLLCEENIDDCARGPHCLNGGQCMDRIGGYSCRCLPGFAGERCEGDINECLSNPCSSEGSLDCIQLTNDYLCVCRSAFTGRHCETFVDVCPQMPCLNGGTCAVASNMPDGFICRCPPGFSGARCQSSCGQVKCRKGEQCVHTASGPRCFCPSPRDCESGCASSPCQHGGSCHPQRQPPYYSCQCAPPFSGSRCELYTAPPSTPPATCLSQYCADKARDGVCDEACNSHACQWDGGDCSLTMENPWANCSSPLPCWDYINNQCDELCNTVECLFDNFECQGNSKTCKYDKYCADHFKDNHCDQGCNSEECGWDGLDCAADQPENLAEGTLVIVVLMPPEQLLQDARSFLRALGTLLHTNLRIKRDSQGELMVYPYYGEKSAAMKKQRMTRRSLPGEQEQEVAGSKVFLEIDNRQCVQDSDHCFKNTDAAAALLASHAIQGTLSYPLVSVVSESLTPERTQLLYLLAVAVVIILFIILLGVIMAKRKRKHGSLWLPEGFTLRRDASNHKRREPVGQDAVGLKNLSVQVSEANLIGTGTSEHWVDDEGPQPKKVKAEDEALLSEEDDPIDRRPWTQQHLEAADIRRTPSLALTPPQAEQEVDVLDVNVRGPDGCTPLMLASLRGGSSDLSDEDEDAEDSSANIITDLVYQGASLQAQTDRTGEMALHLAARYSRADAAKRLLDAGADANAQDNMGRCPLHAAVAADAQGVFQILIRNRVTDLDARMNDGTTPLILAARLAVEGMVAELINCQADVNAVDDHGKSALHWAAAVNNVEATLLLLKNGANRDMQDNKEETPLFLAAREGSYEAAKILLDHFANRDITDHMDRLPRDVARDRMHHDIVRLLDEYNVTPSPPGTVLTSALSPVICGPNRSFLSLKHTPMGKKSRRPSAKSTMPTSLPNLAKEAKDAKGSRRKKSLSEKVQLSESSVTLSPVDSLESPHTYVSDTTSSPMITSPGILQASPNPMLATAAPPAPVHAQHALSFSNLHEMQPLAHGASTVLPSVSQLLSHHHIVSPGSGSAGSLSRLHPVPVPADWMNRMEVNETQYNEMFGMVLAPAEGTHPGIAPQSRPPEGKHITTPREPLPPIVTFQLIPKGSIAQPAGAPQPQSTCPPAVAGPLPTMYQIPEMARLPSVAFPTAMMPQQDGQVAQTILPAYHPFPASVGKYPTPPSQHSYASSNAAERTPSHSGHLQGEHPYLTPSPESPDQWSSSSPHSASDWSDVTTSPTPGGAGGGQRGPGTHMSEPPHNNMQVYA

On to `C[C@@H]1ON(c2ccccc2)[C@H](c2ccccc2)[C@H]1C(=O)N1C(=O)OC[C@H]1Cc1ccccc1`, for which the composite z-score in [1] was -0.414; in [2] it was 0.464; in [3], -0.127; in test [4], 0.464; in test [5], 0.844; in test [6], 0.243. Moreover, the composite z-score was 0.539 in test [7]; 0.138 in test [9]; 0.0574 in [10]; 1.3 in test [11]; 0.786 in test [15]; -0.166 in [17]. In addition, the figures for the composite z-score in [18], in [19] and in test [20] were 0.405, 0.826 and -0.0549, respectively. Moreover, the z-score in test [8] is -0.114 (inactive); in test [12] it was 0.713 (inactive); in test [13], -0.451 (inactive); in test [14], 0.125 (inactive); in [16], 0.547 (inactive).
As to `COc1ccc(CCNC(=O)[C@@H]2c3ccccc3C(=O)N(Cc3ccccc3C(F)(F)F)[C@H]2c2ccc(CO)cc2)cc1`, the composite z-score in [1] was 0.114; in [2], 1.02; in test [3], 0.0292; in test [4], 0.0105; in [5], -0.354; in [6] it was 1.2. Further, the composite z-score in test [7] was 0.472; in test [9], -0.211; in test [10] it was -0.134; in [11], 0.77; in test [15], 2.92; in test [17] it was 0.0258. Also, the composite z-score in test [18] is -0.185; in [19], -0.0818; in [20], -0.216. Besides, the z-score in test [8] is -0.646 (inactive); in [12], -0.0666 (inactive); in test [13], 0.057 (inactive); in [14] it was -0.0429 (inactive); in [16], 0.415 (inactive).
`CC(C)C[C@@H]1NC(=O)[C@@]23C(=O)N[C@@H](Cc4ccccc4)C2[C@H](C)[C@@]2(C)O[C@H]2C3/C=C/C/C=C\CNC(=O)[C@@H]2CCCN2C1=O` (stereo not given in full): the composite z-score in test [1] is -0.566; in test [2], 0.0462; in [3], -0.106; in [4], -0.0448; in [5], -0.385; in [6] it was -0.492. In addition, the composite z-score in test [7] is -0.378; in test [9], 0.0833; in test [10] it was -0.0994; in [11], -0.653; in test [15] it was 0.0315; in test [17], -0.223. Besides, the composite z-score in [18] is 0.326; in test [19] it was -0.46; in [20], -0.121. Besides, the z-score in test [8] is 2.09 (inactive); in test [12] it was 0.0289 (inactive); in test [13] it was -0.151 (inactive); in [14], -0.453 (inactive); in [16] it was -0.762 (inactive).
Consider `[N-]=[N+]=NCc1ccccc1[C@H]1OC(c2ccc(OCCCO)cc2)=N[C@@]1(Cc1ccccc1)C(N)=O`, for which the composite z-score in [1] is 0.712; in [2], 0.163; in test [3], 0.0138; in [4] it was 0.68; in test [5], 1.05; in test [6], 1.36. Further, the composite z-score in test [7] came out at 1.1; in test [9] it was 1.24; in [10] it was 0.0623; in test [11], 1.56; in test [15], 3.37; in [17] it was 0.408. The composite z-score in test [18] is 0.429; in [19], 1.13; in test [20], 0.29. Moreover, the z-score in test [8] is 2.79 (inactive); in test [12], -0.116 (inactive); in [13], -1.07 (inactive); in test [14] it was -0.443 (inactive); in [16] it was 0.369 (inactive).
With `C#CCOC(=O)N[C@H](C=CCCCC)c1ccccc1`, the composite z-score in [1] came out at 0.209; in test [2], 0.108; in test [3] it was 0.0934; in test [4], 0.239; in test [5] it was 1.33; in test [6], 2.33. The composite z-score is 1.31 in test [7]; 0.129 in test [9]; 0.382 in test [10]; -0.893 in test [11]; 2.96 in [15]; 0.148 in [17]. For the same compound, the composite z-score in [18] was -0.373; in [19] it was -0.404; in test [20], 0.0082. Moreover, the z-score in test [8] was -0.237 (inactive); in test [12] it was 0.126 (inactive); in test [13] it was -0.091 (inactive); in [14], 0.0673 (inactive); in [16], 0.392 (inactive).
With `CCC[C@@H]1C[C@@]1(CCC)[C@@H](NC(=O)c1cccs1)c1ccc(Cl)cc1`, the composite z-score in [1] was 1.38; in test [2], -0.553; in test [3], -0.0861; in test [4], -0.092; in test [5], -1.6; in test [6] it was 0.161. For the same compound, the composite z-score in test [7] was -0.405; in [9], -0.711; in test [10], -0.254; in test [11], 0.0333; in test [15] it was 1.4; in [17], 0.0395. Besides, the figures for the composite z-score in test [18], in [19] and in test [20] were -1.87, -0.118 and -0.435, respectively. In addition, the z-score was -2.04 (inactive) in [8]; -0.5 (inactive) in [12]; -3.76 (inactive) in [13]; -0.454 (inactive) in [14]; 0.102 (inactive) in [16].
`COc1ccc([Si](C)(C)[C@@H]2[C@@H](CCO)O[C@]3(C(=O)N(Cc4cccc(N5C(=O)COc6ccccc65)c4)c4ccccc43)[C@H]2C)cc1`: the composite z-score was 0.0857 in test [1]; -0.183 in test [2]; -0.072 in [3]; 0.492 in test [4]; 0.0822 in test [5]; 1.18 in test [6]. For the same compound, the composite z-score in test [7] is 0.818; in [9] it was -0.287; in [10], -0.164; in test [11], 0.896; in test [15] it was 1.61; in test [17], -0.124. Moreover, the composite z-score is -0.142 in test [18], 0.528 in test [19] and -0.0864 in test [20]. Besides, the z-score in test [8] is -1.22 (inactive); in test [12], 3.01 (inactive); in test [13], 1.09 (inactive); in [14] it was 36.8 (active); in [16] it was 0.685 (inactive).
Consider `Cc1ccc(S[C@]2(C(=O)NCc3ccccc3)CC(=O)N(C3Cc4ccccc4C3)[C@@H]2c2ccc(CO)cc2I)cc1`, for which the composite z-score was -0.0093 in test [1]; 0.247 in test [2]; -0.123 in [3]; -0.257 in [4]; -0.312 in test [5]; 1.64 in test [6]. For the same compound, the composite z-score in test [7] was -0.185; in test [9] it was -0.134; in [10], -0.246; in test [11] it was 1.19; in [15] it was 2.11; in test [17], -0.165. The composite z-score in test [18] is -0.508; in [19], -0.288; in test [20], -0.135. Further, the z-score was -1.73 (inactive) in test [8]; -2.5 (inactive) in [12]; -1.73 (inactive) in test [13]; 0.199 (inactive) in test [14]; 3.17 (inactive) in [16].
Consider `COc1ccc([Si](C)(C)[C@H]2[C@H](CCn3cc(CCO)nn3)O[C@@]3(C(=O)N(Cc4cccc(N5C(=O)c6cccc7cccc5c67)c4)c4ccccc43)[C@@H]2C)cc1`, for which the composite z-score is -0.201 in test [1]; 0.603 in [2]; -0.105 in [3]; 0.906 in [4]; 0.45 in test [5]; 0.772 in test [6]. The composite z-score was 0.862 in test [7]; 0.395 in [9]; 1.55 in [10]; 1.46 in test [11]; 2.2 in [15]; -0.288 in [17]. Besides, the composite z-score is 1.03 in test [18], 0.79 in test [19] and -0.142 in [20]. Besides, the z-score is -3.54 (inactive) in [8]; 0.502 (inactive) in [12]; 0.903 (inactive) in test [13]; 27.7 (active) in [14]; 0.921 (inactive) in test [16].
